Measurements reported in PubChem BioAssay (NCATS).
Values joined by “and” are separate entries in the source; they are usually repeats but may differ in a detail not shown here. Equal values may be shown once. Inconclusive results are not listed. Where a structure was tested more than once in an assay, its records may differ in their call. Active and inactive are the calls of the source. Unless noted, calls come from the whole dose curve; as a rule, active = well fitted curve in the direction sought with a large enough effect; inconclusive = small, poorly fitted or top-dose-only effect, or another doubt; inactive = no such curve, though single readings can be large; an effect the other way counts as inactive or inconclusive.

What was measured:
[1] = target: Voltage-gated inwardly rectifying potassium channel KCNH2 (Homo sapiens) (UniProt Q12809); test: qHTS Assay for Small Molecule Inhibitors of the Human hERG Channel Activity (AID 588834);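 note: top concentration of the series differs between compounds; % is set by controls: 0 for no effect and ±100 for the full control effect; lower thallium flux fluorescence means stronger hERG block; nearly all actives have a fitted effect of over 50% in size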
Voltage-gated inwardly rectifying potassium channel KCNH2 (Homo sapiens), sequence (Q12809 whole entry, looked up): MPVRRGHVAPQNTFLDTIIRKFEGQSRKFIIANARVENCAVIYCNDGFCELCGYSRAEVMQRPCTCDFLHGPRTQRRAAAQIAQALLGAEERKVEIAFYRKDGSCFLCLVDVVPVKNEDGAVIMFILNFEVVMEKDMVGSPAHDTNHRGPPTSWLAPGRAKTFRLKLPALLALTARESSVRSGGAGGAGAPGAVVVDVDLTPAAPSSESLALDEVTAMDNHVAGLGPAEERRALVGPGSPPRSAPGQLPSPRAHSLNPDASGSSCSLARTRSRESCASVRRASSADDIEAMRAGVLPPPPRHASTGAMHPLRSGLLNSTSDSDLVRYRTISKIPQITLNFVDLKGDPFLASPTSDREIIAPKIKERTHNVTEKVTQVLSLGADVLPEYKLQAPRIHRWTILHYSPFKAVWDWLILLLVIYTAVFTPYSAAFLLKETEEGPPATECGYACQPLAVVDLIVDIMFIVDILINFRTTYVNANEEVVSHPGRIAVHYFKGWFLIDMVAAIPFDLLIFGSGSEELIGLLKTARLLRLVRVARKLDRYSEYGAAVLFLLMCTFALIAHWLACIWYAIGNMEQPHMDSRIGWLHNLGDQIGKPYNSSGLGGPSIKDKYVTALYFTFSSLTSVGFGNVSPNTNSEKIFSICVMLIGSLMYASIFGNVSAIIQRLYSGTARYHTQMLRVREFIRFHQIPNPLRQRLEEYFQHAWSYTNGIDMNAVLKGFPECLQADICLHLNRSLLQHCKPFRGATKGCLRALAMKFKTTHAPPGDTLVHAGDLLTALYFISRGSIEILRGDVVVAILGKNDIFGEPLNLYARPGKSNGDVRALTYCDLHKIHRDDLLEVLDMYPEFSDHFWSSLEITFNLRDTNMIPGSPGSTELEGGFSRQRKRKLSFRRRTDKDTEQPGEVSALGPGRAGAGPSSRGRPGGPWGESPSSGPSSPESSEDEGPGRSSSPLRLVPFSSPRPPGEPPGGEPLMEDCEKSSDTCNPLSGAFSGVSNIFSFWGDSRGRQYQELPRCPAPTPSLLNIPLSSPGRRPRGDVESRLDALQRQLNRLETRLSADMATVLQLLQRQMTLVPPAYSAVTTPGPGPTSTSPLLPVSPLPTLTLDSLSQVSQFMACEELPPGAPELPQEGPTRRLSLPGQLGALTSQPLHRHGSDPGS
Summary of the method: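 hERG block measured as reduced thallium-dye (FluxOR) fluorescence after stimulation buffer addition, read over 2 min. Cells were hERG-BacMam-transduced U2OS exposed to compound ~10 min […]; concentration-response fitted with Hill equation for AC50.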

[2] = qHTS assay for small molecule agonists of the antioxidant response element (ARE) signaling pathway (AID 651741; active = well fitted activation curve with a large enough effect in the signal ratio; the % refers to the signal ratio; note: potency is the fitted concentration of half-maximal effect; for activation: % of control where 0% means no effect)
Summary of the method: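 Agonist activity is measured as ARE-driven beta-lactamase expression in a stable HepG2 reporter line, using 16 h compound treatment at 37 C and a FRET substrate fluorescence readout after 2 h.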

[3] = qHTS assay for small molecule activators of the p53 signaling pathway (AID 651743; active = well fitted activation curve with a large enough effect in the signal ratio, not every such curve was filed as active; the % refers to the signal ratio; note: series mostly up to about 92 µM; % of control where 0% means no effect); details: HCT-116 p53RE-bla, beta-lactamase FRET ratio, 16 h; activation: stronger effect = higher value
Summary of the method: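 A beta-lactamase reporter under p53 response element control, stably carried by HCT-116 cells, reported pathway activation. Test compounds were applied for 16 hours at 37 C, and fluorescence was measured 2 hours after adding the B/G FRET substrate.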

[4] = qHTS assay for small molecule disruptors of the mitochondrial membrane potential - 1 hr assay (AID 651754; calls by dose curve; note: % is set by controls: 0 for no effect and ±100 for the full control effect; nearly all actives have a fitted effect of over 35% in size)
Summary of the method: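 In this qHTS format, a 1 hr compound treatment of HepG2 cells precedes Mito-MPS staining, and membrane potential is judged from aggregate (red) against monomer (green) fluorescence intensity.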

[5] = qHTS assay for small molecule disruptors of the mitochondrial membrane potential - 5 hr assay (AID 651755; calls by dose curve; note: % is set by controls: 0 for no effect and ±100 for the full control effect; nearly all actives have a fitted effect of over 40% in size)
Summary of the method: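 Membrane-potential dye readout: red aggregate (540 ex/590 em) versus green monomer (490 ex/535 em) fluorescence after 30 min dye loading, following 5 hr compound exposure at 37C of overnight-plated HepG2 cells.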

[6] = target: Tumor necrosis factor (Homo sapiens) (UniProt P01375); test: qHTS assay to identify small molecules that stimulate Tumor Necrosis Factor-alpha (TNF-alpha) secretion (AID 651757; active = well fitted curve in the direction sought with a large enough effect in the signal ratio; the % refers to the signal ratio; note: 0% is about no effect)
Tumor necrosis factor (Homo sapiens), sequence (P01375 whole entry, looked up): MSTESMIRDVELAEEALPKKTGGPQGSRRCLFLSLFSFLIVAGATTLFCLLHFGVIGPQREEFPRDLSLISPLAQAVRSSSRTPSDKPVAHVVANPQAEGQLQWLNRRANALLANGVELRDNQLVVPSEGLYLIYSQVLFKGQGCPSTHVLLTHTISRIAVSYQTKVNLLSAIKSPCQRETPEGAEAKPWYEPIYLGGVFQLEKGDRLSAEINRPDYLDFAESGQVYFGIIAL
Summary of the method: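 Using 3000 THP-1 cells per well, compounds and controls were applied for 17 hrs at 37 C. Detection followed with two labeled anti-TNF-alpha antibodies (cryptate donor, XL665 acceptor) for 3 hr at room temperature, measured by TR-FRET.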

[7] = qHTS assay to identify small molecules that stimulate interleukin-8 (IL-8) secretion (AID 651758; active = well fitted activation curve with a large enough effect in the signal ratio; the % refers to the signal ratio; note: 0% is about no effect)
Summary of the method: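 Secreted IL-8 measured homogeneously by TR-FRET (two labelled anti-IL-8 antibodies, 1-3 h at room temperature) after a 16 h, 37 C compound treatment of THP-1 cells at 2000 cells/well.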

[8] = target: Peroxisome proliferator-activated receptor alpha (Homo sapiens) (UniProt Q07869); test: qHTS assay for small molecule agonists of the peroxisome proliferator-activated receptor alpha (PPARalpha) signaling pathway (AID 651778); details: PathHunter PPARalpha complementation, chemiluminescence, 6 h; max response: stronger effect = higher value; note: % of control where 0% means no effect
Peroxisome proliferator-activated receptor alpha (Homo sapiens), sequence (Q07869 whole entry, looked up): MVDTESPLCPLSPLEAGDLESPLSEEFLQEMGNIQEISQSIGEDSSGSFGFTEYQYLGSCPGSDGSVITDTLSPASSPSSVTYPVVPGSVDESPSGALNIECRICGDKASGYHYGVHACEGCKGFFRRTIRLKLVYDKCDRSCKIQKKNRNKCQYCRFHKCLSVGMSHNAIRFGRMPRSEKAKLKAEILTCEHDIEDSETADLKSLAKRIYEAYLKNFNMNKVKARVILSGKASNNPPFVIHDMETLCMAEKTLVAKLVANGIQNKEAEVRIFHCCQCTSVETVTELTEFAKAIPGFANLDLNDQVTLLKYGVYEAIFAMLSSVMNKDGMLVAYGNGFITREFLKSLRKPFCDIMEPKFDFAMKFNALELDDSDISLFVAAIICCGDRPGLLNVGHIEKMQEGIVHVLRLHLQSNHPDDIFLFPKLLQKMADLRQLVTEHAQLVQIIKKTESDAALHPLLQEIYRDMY
Summary of the method: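 Chemiluminescence from complemented enzyme reported PPARalpha activation in cells after 6 hr of compound treatment at 37 C. The detection reagent was incubated for 60 min at room temperature, and compounds were scored as agonists.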

[9] = target: Nuclear receptor ROR-gamma (Homo sapiens) (UniProt P51449); test: qHTS assay for small molecule antagonists of the retinoid-related orphan receptor gamma (ROR-gamma) signaling pathway (AID 651802);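 note: CHO cells with doxycycline-induced ROR-gamma expression; luciferase reporter luminescence driven by ROR response element; series mostly up to about 92 µM; % is set by controls: 0 for no effect and ±100 for the full control effect; nearly all actives have a fitted effect of over 60% in size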
Nuclear receptor ROR-gamma (Homo sapiens), sequence (P51449 whole entry, looked up): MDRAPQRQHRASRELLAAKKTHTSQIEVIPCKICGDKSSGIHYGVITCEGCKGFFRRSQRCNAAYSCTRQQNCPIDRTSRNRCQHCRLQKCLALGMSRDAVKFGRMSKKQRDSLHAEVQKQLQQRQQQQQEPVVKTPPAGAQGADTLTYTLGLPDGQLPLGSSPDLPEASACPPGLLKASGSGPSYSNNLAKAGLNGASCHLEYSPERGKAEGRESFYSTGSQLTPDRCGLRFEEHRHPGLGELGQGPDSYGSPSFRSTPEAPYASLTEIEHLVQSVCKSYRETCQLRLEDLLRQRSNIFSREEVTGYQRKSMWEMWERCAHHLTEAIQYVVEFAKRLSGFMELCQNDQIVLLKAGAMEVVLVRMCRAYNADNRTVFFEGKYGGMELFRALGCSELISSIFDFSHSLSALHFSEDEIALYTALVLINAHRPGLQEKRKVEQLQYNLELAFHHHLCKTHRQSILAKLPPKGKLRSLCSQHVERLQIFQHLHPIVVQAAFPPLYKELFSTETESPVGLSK
Summary of the method: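 Doxycycline-induced reporter activity in engineered CHO cells (TET-inducible ROR, RORE-LUC) was measured by luminescence after 16hr compound exposure at 37C.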

[10] = qHTS assay for small molecule agonists of the antioxidant response element (ARE) signaling pathway measured by Nrf2-dependant transcriptional activity (AID 720636; active = well fitted curve in the direction sought with a large enough effect in the repeat runs; an effect the other way counts as inactive or inconclusive;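 note: HepG2 cells with an ARE-driven luciferase reporter; % of control where 0% means no effect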)
Summary of the method: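 Nrf2-dependent transcription is measured in ARE-luc HepG2 cells: compound is applied for 16 hr at 37 C after a 6 hr attachment period, and luciferase activity is quantified by luminescence using ONE-Glo.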

[11] = qHTS assay for small molecule antagonists of the retinoid-related orphan receptor gamma (ROR-gamma) signaling pathway - cell viability counter screen (AID 720652; active = well fitted curve in the direction sought with a large enough effect in the repeat runs; an effect the other way counts as inactive or inconclusive;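 note: CHO reporter cells with doxycycline-induced ROR-gamma expression; series mostly up to about 92 µM; compound exposure lasted 16 hr before ATP read; % is set by controls: 0 for no effect and ±100 for the full control effect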)
Summary of the method: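 ATP-based viability readout in the ROR-gamma reporter CHO cells after 16 hr compound exposure under doxycycline induction.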

[12] = qHTS assay for small molecule agonists of the antioxidant response element (ARE) signaling pathway measured by Nrf2-dependant transcriptional activity - cell viability counter screen (AID 720653; active = well fitted curve in the direction sought with a large enough effect in the repeat runs; an effect the other way counts as inactive or inconclusive; note: % is set by controls: 0 for no effect and ±100 for the full control effect); details: ARE-bla HepG2 viability, CellTiter-Glo ATP luminescence, 16 h; max response: stronger effect = lower value
Summary of the method: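 Cytotoxicity counter screen: intracellular ATP quantified by CellTiter-Glo luminescence in the same ARE-bla HepG2 plates, after 16 h compound exposure and a 2 h beta-lactamase substrate step.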

[13] = qHTS assay for cell viability of HEK293 cells (AID 743288); details: ATP luminescence (CellTiter-Glo), 18 h; max response: stronger effect = lower value; note: % is set by controls: 0 for no effect and ±100 for the full control effect; nearly all actives have a fitted effect of over 50% in size
Summary of the method: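 Readout is luciferase-coupled ATP content (CellTiter-Glo luminescence, 30 min room temperature) as a measure of metabolically competent cells. Parental HEK293 cells were plated 5 h or more before compound addition, then treated 18 h at 37 C.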

[14] = qHTS assay for cell viability of the p53RE-bla HCT-116 cell line (AID 743292); note: % is set by controls: 0 for no effect and ±100 for the full control effect; nearly all actives have a fitted effect of over 55% in size
Summary of the method: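 ATP-based luminescence, 16 h compound exposure at 37 C, p53RE-bla HCT-116 cells at 4,000/well.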

[15] = HepG2 viability counterscreen (readout 2: ATP content) against the NCATS DSHEA and TCM libraries (AID 1794840);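 note: HepG2 cells exposed to substances for about 24 h; 0% is about no effect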
Summary of the method: (§1)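 Readout 1: cellular protease activity, GF-AFC substrate (25 uM final, 30 min, fluorescence 380/510 nm). Readout 2: ATP content by CellTiter-Glo luminescence after 30 min at RT. Both follow ~24 h exposure of HepG2 cells (1,000/well) to substances.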

[16] = HepG2 viability counterscreen (readout 1: protease activity) against the NCATS DSHEA and TCM libraries (AID 1794841);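 note: cells exposed to compounds for about 24 h before the protease read; 0% is about no effect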
Summary of the method: as §1

[17] = target: Cytochrome P450 3A4 (Homo sapiens) (UniProt P08684); test: qHTS for inhibitors of CYP3A4 against the NCATS DSHEA and TCM libraries (AID 1919971);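 note: % is set by controls: 0 for no effect and ±100 for the full control effect; inhibition lowers luminescence from luciferin made by CYP3A4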
Summary of the method: (§2)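 Isoform-specific enzyme and substrate levels; enzyme-free wells as background. Reaction: 1x NADPH regenerating system, 30-45 min, room temperature, shielded from light; luminescent detection reagent added, 30 min.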

[18] = target: Cytochrome P450 2D6 (Homo sapiens) (UniProt P10635); test: qHTS for inhibitors of CYP2D6 against the NCATS DSHEA and TCM libraries (AID 1919972); note: % is set by controls: 0 for no effect and ±100 for the full control effect
Cytochrome P450 2D6 (Homo sapiens), sequence (P10635 whole entry, looked up): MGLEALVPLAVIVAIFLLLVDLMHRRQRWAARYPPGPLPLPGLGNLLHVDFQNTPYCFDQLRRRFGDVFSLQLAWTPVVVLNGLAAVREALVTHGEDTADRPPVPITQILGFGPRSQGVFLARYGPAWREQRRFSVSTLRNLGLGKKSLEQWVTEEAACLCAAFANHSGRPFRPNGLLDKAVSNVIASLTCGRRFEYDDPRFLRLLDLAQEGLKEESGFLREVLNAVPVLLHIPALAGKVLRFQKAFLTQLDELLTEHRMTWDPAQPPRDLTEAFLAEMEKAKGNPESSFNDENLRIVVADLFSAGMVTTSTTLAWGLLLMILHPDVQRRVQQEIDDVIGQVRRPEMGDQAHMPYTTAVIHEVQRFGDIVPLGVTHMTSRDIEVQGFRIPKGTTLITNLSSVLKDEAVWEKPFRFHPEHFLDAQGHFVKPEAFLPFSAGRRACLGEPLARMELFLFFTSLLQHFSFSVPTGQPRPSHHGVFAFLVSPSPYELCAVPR
Summary of the method: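 qHTS, concentration–response format with most substances from 19.5 nM. CYP2D6 + pro-luciferin substrate, 15 min with compound, then 1x NADPH regen, 30–45 min RT dark. Glo detection 30 min, luminescence. Quinidine control.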

[19] = target: Cytochrome P450 2C9 (Homo sapiens) (UniProt P11712); test: qHTS for inhibitors of CYP2C9 against the NCATS DSHEA and TCM libraries (AID 1919973);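 note: luminogenic pro-luciferin CYP2C9 substrate turned into luciferin with NADPH regeneration; series mostly up to about 34 µM; % is set by controls: 0 for no effect and ±100 for the full control effect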
Cytochrome P450 2C9 (Homo sapiens), sequence (P11712 whole entry, looked up): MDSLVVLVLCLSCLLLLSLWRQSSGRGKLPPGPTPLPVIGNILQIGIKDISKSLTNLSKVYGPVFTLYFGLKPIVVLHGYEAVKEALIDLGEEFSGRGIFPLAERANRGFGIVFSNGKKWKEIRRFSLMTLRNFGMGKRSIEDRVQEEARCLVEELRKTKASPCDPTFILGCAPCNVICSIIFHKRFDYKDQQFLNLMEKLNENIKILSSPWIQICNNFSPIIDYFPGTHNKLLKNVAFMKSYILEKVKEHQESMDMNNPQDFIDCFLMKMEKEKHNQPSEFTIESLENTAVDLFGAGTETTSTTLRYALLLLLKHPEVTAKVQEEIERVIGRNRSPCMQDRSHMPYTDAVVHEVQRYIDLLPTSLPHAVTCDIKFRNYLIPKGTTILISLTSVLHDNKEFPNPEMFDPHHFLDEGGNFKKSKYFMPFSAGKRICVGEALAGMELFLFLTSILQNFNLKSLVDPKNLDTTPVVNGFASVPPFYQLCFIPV
Summary of the method: as §2

[20] = target: Cytochrome P450 2C19 (Homo sapiens) (UniProt P33261); test: qHTS for inhibitors of CYP2C19 against the NCATS DSHEA and TCM libraries (AID 1919974)
Cytochrome P450 2C19 (Homo sapiens), sequence (P33261 whole entry, looked up): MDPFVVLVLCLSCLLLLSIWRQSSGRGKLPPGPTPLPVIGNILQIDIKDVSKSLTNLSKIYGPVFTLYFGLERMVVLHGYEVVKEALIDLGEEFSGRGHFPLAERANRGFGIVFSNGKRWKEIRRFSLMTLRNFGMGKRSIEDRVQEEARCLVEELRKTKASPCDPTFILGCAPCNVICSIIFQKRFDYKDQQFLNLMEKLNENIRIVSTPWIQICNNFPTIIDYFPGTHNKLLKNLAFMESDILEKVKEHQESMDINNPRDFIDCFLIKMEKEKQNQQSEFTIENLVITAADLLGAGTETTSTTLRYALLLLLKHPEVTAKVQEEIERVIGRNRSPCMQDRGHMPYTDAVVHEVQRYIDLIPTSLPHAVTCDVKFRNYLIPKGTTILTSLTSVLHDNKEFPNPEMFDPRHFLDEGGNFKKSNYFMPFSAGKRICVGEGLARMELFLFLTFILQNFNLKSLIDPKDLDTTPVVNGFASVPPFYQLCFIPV
Summary of the method: as §2

[21] = KB-3-1 P-gp reporter qHTS against the NCATS DSHEA and TCM libraries (AID 1919975); note: 0% is about no effect
Summary of the method: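 Cell viability by CellTiter-Glo luminescence following ~72 h compound exposure (concentration-response). Uses parental, non-P-gp-overexpressing KB-3-1 line, 500 cells/well in DMEM/10% FBS, attached ~4 h before dosing.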

[22] = target: Nuclear receptor subfamily 1 group I member 2 (Homo sapiens) (UniProt O75469); test: Dual reporter qHTS for agonist of Pregnane X Receptor (hPXR) against the NCATS DSHEA and TCM libraries: Luminescence readout (AID 1920059); note: 0% is about no effect
Nuclear receptor subfamily 1 group I member 2 (Homo sapiens), sequence (O75469 whole entry, looked up): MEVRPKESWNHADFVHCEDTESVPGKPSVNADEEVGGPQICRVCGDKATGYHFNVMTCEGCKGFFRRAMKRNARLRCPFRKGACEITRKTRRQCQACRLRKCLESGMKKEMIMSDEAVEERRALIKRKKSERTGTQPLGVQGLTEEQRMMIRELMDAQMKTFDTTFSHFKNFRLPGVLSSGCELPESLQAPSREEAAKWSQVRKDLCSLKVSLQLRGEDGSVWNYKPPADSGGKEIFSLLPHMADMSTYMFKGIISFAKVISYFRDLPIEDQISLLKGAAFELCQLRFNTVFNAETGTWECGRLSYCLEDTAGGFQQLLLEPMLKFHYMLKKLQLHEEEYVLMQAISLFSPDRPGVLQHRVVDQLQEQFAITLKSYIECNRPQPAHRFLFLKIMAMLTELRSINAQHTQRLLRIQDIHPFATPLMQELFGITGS
Summary of the method: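 Luminescent PXR reporter read (ONE-Glo) after a CellTiter-Fluor viability read, following 24 h, 37C treatment of HepG2 cells stably carrying hPXR-Luc.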

[23] = target: Nuclear receptor subfamily 1 group I member 2 (Homo sapiens) (UniProt O75469); test: Dual reporter qHTS for antagonist of Pregnane X Receptor (hPXR) against the NCATS DSHEA and TCM libraries: Luminescence Readout (AID 1920060);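 note: HepG2 cells carrying hPXR luciferase reporter stimulated with rifampicin at 2 µM; 0% is about no effect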
Summary of the method: (§3)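 Antagonist mode: rifampicin 2 uM final co-added with compounds to hPXR-LucHepG2 cells for 24 h at 37C. Viability by CellTiter-Fluor, Ex/Em 405/540 nm, 1 h; reporter by ONE-Glo luminescence.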

[24] = Dual reporter qHTS for antagonist of Pregnane X Receptor (hPXR) against the NCATS DSHEA and TCM libraries: Fluorescence Readout (AID 1920061); note: 0% is about no effect
Summary of the method: as §3

[25] = target: Nuclear receptor subfamily 1 group I member 2 (Rattus norvegicus) (UniProt Q9R1A7); test: qHTS assay for small molecule activators of the rat pregnane X receptor (rPXR) signaling pathway (AID 651751; call rule not given here; note: 0% is about no effect); details: rPXR reporter cells, luciferase (One-Glo), 24 h
Nuclear receptor subfamily 1 group I member 2 (Rattus norvegicus), sequence (Q9R1A7 whole entry, looked up): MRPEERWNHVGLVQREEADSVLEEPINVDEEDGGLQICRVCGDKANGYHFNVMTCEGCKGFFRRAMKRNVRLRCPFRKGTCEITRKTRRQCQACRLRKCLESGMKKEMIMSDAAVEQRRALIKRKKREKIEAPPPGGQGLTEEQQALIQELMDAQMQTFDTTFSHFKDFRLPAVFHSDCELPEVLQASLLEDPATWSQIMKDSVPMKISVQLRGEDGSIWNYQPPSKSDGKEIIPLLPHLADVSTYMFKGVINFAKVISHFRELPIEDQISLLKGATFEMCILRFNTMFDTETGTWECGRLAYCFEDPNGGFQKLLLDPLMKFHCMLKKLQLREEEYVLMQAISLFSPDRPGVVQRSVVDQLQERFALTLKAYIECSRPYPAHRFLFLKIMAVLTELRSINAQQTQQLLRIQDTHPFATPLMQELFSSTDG

[26] = qHTS assay for small molecule activators of the human pregnane X receptor (PXR) signaling pathway (AID 720659; call rule not given here; note: 0% is about no effect)

C=CCc1ccc(OC)c(OC)c1
inactive: Potency [1] | activation [3] 0.847% and -0.413% | Potency [4] | Potency [5] | outcome [6] | Potency [7] | max response [8] 8.14% and -0.977% | Potency [9] | Potency [10] | Potency [11] | max response [12] -3.29% and -7.51% | max response [13] 3.16% and -7.18% | Potency [14] | outcome [15] | outcome [16] | Potency [17] | Potency [18] | Potency [19] | Potency [20] | outcome [21] | Potency [22] | outcome [23] | outcome [24] | max response [25] -0.697% and 1.19% | outcome [26]
33.5 µM (active) and inactive: Potency [2]
